Assay results: ChEMBL document CHEMBL4513216, “Probing the Open Global Health Chemical Diversity Library for Multistage-Active Starting Points for Next-Generation Antimalarials” (ACS Infect Dis, 2020)
Screen size: about 65,000 compounds; about 2,100 (3.2%) showed an effect of 50% or more. The median lay at about -52%. Only a selection was taken, and strong results are over-represented in it overall.

System: Plasmodium falciparum
Assay: Screen against P. falciparum Asexual Blood Stage (ABS), at 5uM
Format: functional, Dd2
Conditions: tested at 5 uM

Point of comparison: `O=C1COC2(CCN(c3ncccn3)CC2)CN1`, INHIBITION -86%. Against it:
- COc1ccc(C(=O)C2CCCN(c3cc(C#N)ccn3)C2)cc1F (stereo unspecified) — lower, -126%
- CCC(CNC1CCN(C(C)=O)CC1)Oc1ccccc1Cl (stereo unspecified) — higher, 48.8%
- COCC(=O)N1CCC(Oc2cccc(C)c2)CC1 — lower, -127%
- CCC(CNC1CCN(C(C)=O)CC1)Oc1cccc(C)c1 (stereo unspecified) — higher, 53.2%
- O=C(C1CCCCC1)N1CCC2(CCCN2CC2CC2)CC1 — higher, -19.9%
- CC(C)c1noc(CN2CCN(C(=O)c3cccnc3O)CC2)n1 — higher, -63.3%
- Cc1nn(-c2ccccc2)c(C)c1-c1ccnc(N2CCCOCC2)n1 — higher, -64.7%
- Cc1nn(-c2ccccc2)c(C)c1-c1ccnc(N2CCC(O)CC2)n1 — lower, -309%
- Cc1nn(-c2ccccc2)c(C)c1-c1ccnc(N2CCCNCC2)n1 — higher, 66.9%
- CN1CCN(c2cc(Sc3cccs3)nc(N)n2)CC1CCO (stereo unspecified) — higher, -77.1%
- CN(CCc1ccccc1)C1CCCN(Cc2nccn2C)C1 (stereo unspecified) — higher, 22.1%
- CN(Cc1nccn1C)C1CCCN(CCCc2ccccc2)C1 (stereo unspecified) — higher, 63.9%
- Cc1nc(CN2CCCC(N(C)Cc3nccn3C)C2)no1 (stereo unspecified) — higher, -29.4%
- COCCC1COC2(CCN(C(=O)c3ccsc3)CC2)C1 (stereo unspecified) — lower, -101%
- CC(C)(C)C1CCC(NCCN2CCOCC2)CC1 (stereo unspecified) — higher, 56.3%
- CCC1CCC(NCCN2CCOCC2)CC1 (stereo unspecified) — higher, 5.69%
- C1CCC(NCCN2CCOCC2)C1 — lower, -99.9%
- CC(C)c1cc(C(=O)NCCc2nc3c(s2)CCC3)n(C)n1 — higher, -63.4%
- Cc1noc(C)c1-c1ccnc(C2CCNCC2)c1 — higher, -51.7%
- CC(=O)N1CC[C@@]2(O)CCCC[C@H]2[C@@H]1c1ccc2c(c1)OCO2 — lower, -87.3%
- c1cc(CCN2CCC(NCc3ccsc3)CC2)ccn1 — higher, -8.86%
- Oc1cccc(CNC2CCN(CCc3ccncc3)CC2)c1 — higher, -18.8%
- N#Cc1ccc(CNC2CCN(CCc3ccncc3)CC2)cc1 — higher, 56.7%
- CC(CNC(=O)c1cnc[nH]1)Oc1ccccc1Br (stereo unspecified) — higher, -61.4%
- CC(C)N1CCC(c2cnc(-c3cncnc3)cn2)CC1 — higher, -18%
- COc1cccc(-c2cccc(CN3C[C@H]4CC[C@@H](C3)N(C)C4=O)c2)c1 — higher, 13.1%
- Cc1ncc2c(n1)CN(CC(=O)Nc1ccc(Cl)cn1)CC2 — higher, 6.47%
- CCc1ncc2c(n1)CN(CC(=O)Nc1ccc(Cl)cn1)CC2 — higher, 59.4%
- CC(C)c1ncc2c(n1)CN(CC(=O)Nc1ccc(Cl)cn1)CC2 — higher, -65.1%
- CCCc1nc(N2CCCCCC2)c2c(n1)c(C)nn2CC — higher, 22.2%
